# This is part of a sample that, as a whole, favours compounds with a hit. Of some 83,000 tested, about 20% had one in any assay.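 Method: cells in 96-well plates; compound added at one concentration; 48 h incubation; percent growth measured; values under 10 scored active.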 Values without a mark were called inactive. Activity calls are given as the source filed them.
# System: HL-60(TB) leukemia
# Experiment: NCI-60 one-dose screen, 48 h (100 = growth as untreated, 0 = no growth, -100 = all killed)
# Details: 10 µM unless noted
row,SMILES,growth
1,CSc1cc(SC)ncn1,101%
2,CCC[CH2][Sn]1([CH2]CCC)[O]C2C(CO)OC(n3ccc(N)nc3=O)C2[O]1 (stereo not drawn),-36.6% (active)
3,CCCCCCC(C)N(CC(C)(C)O)C(=O)c1ccc([N+](=O)[O-])cc1 (stereo not drawn),95.7%
4,FC(F)(F)c1ccc2c(c1)Sc1ccccc1N2,72.6%
5,O=C(Nc1ccc(Cl)cc1)c1cc2c(cc1O)[nH]c1ccccc12,-24.5% (active)
6,Cc1nc2c(c(=O)[nH]1)C(c1ccccc1)c1ccc3ccccc3c1O2 (stereo not drawn),-2.8% (active)
7,COc1c(NC[C@H]2OC(O)[C@H](O)[C@@H](O)[C@@H]2O)c(=O)c1=O (stereo partly drawn),114%
8,CC1=C[C@H]2c3c(c(O)c(O)c4oc5c(C)cccc5c(=O)c34)[C@H](c3cc(O)c(O)c4oc5c(C)cccc5c(=O)c34)[C@H]2C(C)(C)C1,-14.5% (active)
9,C=C(C)[C@@H]1CC[C@]2(CN)CC[C@]3(C)[C@H](CC[C@@H]4[C@@]5(C)CCC(=O)NC(C)(C)[C@@H]5CC[C@]43C)[C@@H]12,-50.5% (active)
10,COc1ccc2[nH]c(O)c(/C=c3/ccc4c(c3)N=C(c3ccc(C(F)(F)F)cc3)N=4)c2c1,94.4%
11,O=c1[nH]cnc2c1ccn2C1OC(CO)C(O)C1O (stereo not drawn),34%
12,CCN1C(=O)/C(=C/C(=O)OC)S/C1=N\NC(=O)c1cc2ccc1/C=C\c1ccc(cc1)/C=C\2,88.4%
13,O=c1[nH]c(Nc2ccc(S(=O)(=O)O)cc2)nc2nc(Nc3ccc(NC(=S)Nc4ccccc4)cc3)nc(-c3ccc(O)cc3O)c12,120%
